Records with an inconclusive call do not appear. Calls of active or inactive are those of the source. Unless noted, calls follow the shape of the dose curve; as a rule, active = well fitted curve in the direction sought with a large enough effect; inconclusive = small, poorly fitted or top-dose-only effect, or another doubt; inactive = no such curve, though single readings can be large; an effect the other way counts as inactive or inconclusive.
Assays:
[1] = qHTS profiling of the MIPE4 collection as inhibitors of Plasmodium falciparum (3D7) proliferation (AID 743344; call rule not given here;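 also: scaled between DMSO vehicle wells and 0.29 µM artemisinin as full inhibition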); conditions: P. falciparum 3D7 in erythrocytes, SYBR Green DNA fluorescence, 72 h; at 28.5 µM unless noted
How it was run: (§1)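 Parasite DNA was quantified by SYBR Green I fluorescence (ex 485, em 535 nm) after overnight lysis in saponin/Triton buffer at room temperature. Cultures at 0.3% parasitemia and 2.5% hematocrit were first exposed to compound for 72 h at 37 C; signals were normalised to artemisinin (0.29 uM) and vehicle wells.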

[2] = qHTS profiling of the MIPE4 collection as inhibitors of Plasmodium falciparum (DD2) proliferation (AID 743345; call rule not given here); conditions: P. falciparum Dd2 in erythrocytes, SYBR Green DNA, 72 h; at 28.5 µM unless noted
How it was run: as §1

[3] = qHTS profiling of the MIPE4 collection as inhibitors of Plasmodium falciparum (DD2) proliferation (Rep 2) (AID 743346; call rule not given here); conditions: P. falciparum Dd2 in erythrocytes, SYBR Green DNA, 72 h; at 28.5 µM unless noted
How it was run: as §1

[4] = qHTS profiling of the MIPE4 collection as inhibitors of Plasmodium falciparum (HB3) proliferation (AID 743347; call rule not given here;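 also: plate controls were DMSO vehicle wells for no effect and artemisinin wells for full effect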); conditions: P. falciparum HB3 in erythrocytes, SYBR Green DNA, 72 h; at 28.5 µM unless noted
How it was run: as §1

[5] = High-throughput drug toxicity screening in the BPDCN cell line Gen2.2 (AID 1224824; call rule not given here); conditions: Gen2.2 BPDCN cells; at 45.8 µM (top of the series) unless noted
How it was run: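 CellTiter-Glo luminescence after 48 h compound exposure of Gen2.2 cells; percent activity set with DMSO as 100% and bortezomib (9.2 uM final) as 0%. Cells seeded at 500 per well, RPMI + 10% FBS, 37 °C.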

[6] = High-throughput drug toxicity screening in the BPDCN cell line Cal-1 (AID 1224825; call rule not given here); conditions: Cal-1 BPDCN cell viability, qHTS; at 45.8 µM (top of the series) unless noted
How it was run: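 CellTiter-Glo luminescence after 48 h compound exposure; percent activity scaled with DMSO as 100% and bortezomib (9.2 uM final) as 0%. Cal-1 cells seeded at 500/well in RPMI, 10% FBS, no phenol red.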

[7] = qHTS assay for measurement of the activity of small molecule inhibitors on Zika virus induced Caspase-3 activity in human iPSC derived neural progenitor cells (hNPCs) (AID 1224857); also: nearly all actives have a fitted effect of over 65% in size; also: potency is read from the fitted curve at half-maximal effect
How it was run: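 After overnight (16–20 h) culture at 350 cells/well, hNPCs get compound, then ZIKV 2 FFU/cell one hour later. Six hours on, Caspase-Glo 3/7 is added and luminescence measured.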

[8] = qHTS assay for measurement of the activity of small molecule inhibitors on Zika virus induced Caspase-3 activity in human astrocytoma cells (AID 1224859); also: potency is read from the fitted curve at half-maximal effect
How it was run: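 Inhibition of Zika-induced caspase-3/7 activity: SNB-19 cells, 1 h compound pretreatment, ZIKV 2 FFU/cell for 6 h at 37 C, Caspase-Glo luminescence read-out.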

[9] = qHTS Screen of the MIPE 4.0 Collection Against Ewings Sarcoma (RDES) (AID 1259252); also: nearly all actives have a fitted effect of over 35% in size; also: potency is read from the fitted curve at half-maximal effect
How it was run: (§2)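 Viability screen: 48 h incubation at 37C, 95% humidity, 5% CO2 with serially titrated compound, followed by CellTiter-Glo readout.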

[10] = qHTS Screen of the MIPE 4.0 Collection Against Ewings Sarcoma (TC71) (AID 1259253); also: nearly all actives have a fitted effect of over 40% in size; also: potency is read from the fitted curve at half-maximal effect
How it was run: as §2

[11] = qHTS Screen of the MIPE 4.0 Collection Against Ewings Sarcoma (EW8) (AID 1259255); also: nearly all actives have a fitted effect of over 35% in size; also: potency is read from the fitted curve at half-maximal effect;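 as to viability: 100% = DMSO-treated cells and 0% = medium-only wells without cells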
How it was run: as §2

[12] = qHTS assay to identify small molecule inhibitors of chordoma cells - UCH-1 (AID 1259355); also: % is scaled to controls: 0 for no effect and ±100 for the full control effect; nearly all actives have a fitted effect of over 55% in size
How it was run: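 Screening used approved and investigational drugs in 15-point titration against 800 seeded cells per well. A fixed combination of auranofin with camptothecin, doxorubicin, rubitecan and topotecan followed compound addition, and growth was scored by CellTiter-Glo after 48hr.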

[13] = qHTS assay to identify small molecule inhibitors of chordoma cells - UCH-2 (AID 1259356); also: % is scaled to controls: 0 for no effect and ±100 for the full control effect
[14] = qHTS profiling for inhibitors of Plasmodium falciparum (DD2) proliferation (AID 743323; call rule not given here); conditions: lower = more inhibition; at 28.7 µM (top of the series) unless noted
How it was run: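 SYBR Green fluorescence (ex 485, em 535 nm) of lysed cultures gives parasite DNA content; wells normalized to artemisinin (0.29 uM) and DMSO controls. Infected red cells: 0.3% parasitemia, 2.5% hematocrit, 72 h, 37 C.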

[15] = qHTS profiling for inhibitors of Plasmodium falciparum (HB3) proliferation (AID 743324); conditions: Plasmodium falciparum HB3 blood-stage proliferation; at 28.7 µM (top of the series) unless noted;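 also: 100% = DMSO vehicle wells and 0% = artemisinin-treated control wells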
How it was run: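 SYBR Green fluorescence (485 ex/535 em) of lysed cultures, incubated overnight at room temperature in the dark, quantifies parasite DNA. Infected erythrocytes at 0.3% parasitemia and 2.5% hematocrit were exposed 72 h; values normalized to DMSO and 0.29 uM artemisinin controls.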

[16] = Identifying Small Molecule Inhibitors of Pancreatic Cancer Stem Cells (A278, Adherent) (AID 1259361);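 also: viability read after 48 h compound exposure; nearly all actives have a fitted effect of over 35% in size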
How it was run: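 Monolayer and spheroid cultures are compared. Spheroids form over 14 days in stem cell medium on hydrogel-coated low-attachment plates, then are exposed to compound for 48 h before CellTiter-Glo luminescence.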

[17] = Identifying Small Molecule Inhibitors of Pancreatic Cancer Stem Cells (Panc1, Adherent) (AID 1259362); conditions: Potency: viability;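 also: compound exposure lasted 48 h before the viability read; plate controls were DMSO-treated cells for no effect and cell-free media wells for full effect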
How it was run: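 Adherent (2D) versus sphere (3D) formats; spheres generated 14 d in SCM beforehand. Compound transferred by pin tool after 4 h, 48 h incubation, CellTiter-Glo endpoint.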

[18] = qHTS Screen of the MIPE 4.0 Collection Against Ewings Sarcoma (TC32) (AID 1259256); also: nearly all actives have a fitted effect of over 45% in size; also: potency is read from the fitted curve at half-maximal effect
How it was run: as §2

CN(C)c1ccc(-c2nc3ncc(Cl)c(N4CCN(CC(=O)Nc5nccs5)CC4)c3[nH]2)cc1
parasite growth, % of DMSO control [1]: 6.94% | parasite growth remaining, % of DMSO control (lower = more inhibition) [2]: 9.69% | parasite growth, % of control (lower = inhibition) [3]: 8.18% | growth, % of control [4]: 2.92% | cell viability, % of control (lower = more cytotoxic) [5]: 3.51% | viability (% of control) [6]: 8.53% | Potency [7]: inactive | Potency [8]: inactive | Potency [9]: 20.9 µM (active) | Potency [10]: 18.7 µM (active) | Potency [11]: 16.6 µM (active)

NS(=O)(=O)c1cc(Cl)c(Cl)c(S(N)(=O)=O)c1
parasite growth, % of DMSO control [1]: 101% | parasite growth remaining, % of DMSO control (lower = more inhibition) [2]: 58.8% | parasite growth, % of control (lower = inhibition) [3]: 88.2% | growth, % of control [4]: 98.5% | cell viability, % of control (lower = more cytotoxic) [5]: 166% | viability (% of control) [6]: 125% | Potency [7]: inactive | Potency [8]: inactive | Potency [9]: inactive | Potency [10]: inactive | Potency [11]: inactive | outcome [12]: inactive | outcome [13]: inactive

CC(O)=C(C#N)C(=O)Nc1ccc(C(F)(F)F)cc1
activity, percent of control [14]: 95.5% | remaining proliferation (% of control), lower = more inhibition [15]: 98.9% | parasite growth, % of DMSO control [1]: 63.7% | parasite growth, % of control (lower = inhibition) [3]: 63.9% | growth, % of control [4]: 83.8% | cell viability, % of control (lower = more cytotoxic) [5]: 75% | viability (% of control) [6]: 81.4% | Potency [7]: 1.18 µM (active) | Potency [8]: 1.18 µM (active) | Potency [9]: 23.5 µM (active) | Potency [10]: 18.7 µM (active) | Potency [11]: 20.9 µM (active) | IC50 (viability decrease) [16]: 16.6 µM (active) | Potency [17]: inactive

Cc1ccc(NC(=O)c2cccc(N(C)C)c2)cc1NC(=O)c1ccc(O)cc1
parasite growth, % of DMSO control [1]: 35.6% | parasite growth remaining, % of DMSO control (lower = more inhibition) [2]: 87.3% | parasite growth, % of control (lower = inhibition) [3]: 55.2% | growth, % of control [4]: 31.2% | cell viability, % of control (lower = more cytotoxic) [5]: 81.9% | viability (% of control) [6]: 5.55% | Potency [7]: inactive | Potency [8]: inactive | Potency [9]: 0.118 µM (active) | Potency [10]: 0.526 µM (active) | Potency [18]: 1.05 µM (active)

CC(C)N(CCCNC(=O)Nc1ccc(C(C)(C)C)cc1)C[C@H]1O[C@@H](n2cc(Br)c3c(N)ncnc32)[C@H](O)[C@H]1O
parasite growth, % of DMSO control [1]: 5.02% | parasite growth remaining, % of DMSO control (lower = more inhibition) [2]: 7.13% | parasite growth, % of control (lower = inhibition) [3]: 9.5% | growth, % of control [4]: 7.54% | cell viability, % of control (lower = more cytotoxic) [5]: 116% | viability (% of control) [6]: 61.2% | Potency [7]: inactive | Potency [8]: inactive | Potency [9]: 23.5 µM (active) | Potency [10]: 18.7 µM (active) | Potency [18]: 20.9 µM (active)

CC1(COc2ccc3c(c2)ncn3-c2ccc3cccc(N4CCC(N)CC4)c3n2)COC1
parasite growth, % of DMSO control [1]: 5.45% | parasite growth remaining, % of DMSO control (lower = more inhibition) [2]: 6.71% | parasite growth, % of control (lower = inhibition) [3]: 14.5% | growth, % of control [4]: 4.9% | cell viability, % of control (lower = more cytotoxic) [5]: 5.87% | viability (% of control) [6]: 3.06% | Potency [7]: inactive | Potency [8]: inactive | Potency [9]: inactive | Potency [10]: inactive | Potency [18]: inactive

CC1=C(CC(=O)O)c2cc(F)ccc2C1=Cc1ccc(S(C)=O)cc1 (stereo not drawn)
parasite growth, % of DMSO control [1]: 79.1% | parasite growth remaining, % of DMSO control (lower = more inhibition) [2]: 91.5% | parasite growth, % of control (lower = inhibition) [3]: 64.2% | growth, % of control [4]: 52.4% | cell viability, % of control (lower = more cytotoxic) [5]: 6.5% | viability (% of control) [6]: 7.86% | Potency [7]: inactive | Potency [8]: inactive | Potency [9]: 1.18 µM (active) | Potency [10]: 1.32 µM (active) | Potency [18]: 1.48 µM (active)

CN(C)CCOc1ccc(-c2nc(-c3ccc4c(c3)CCC4=NO)c(-c3ccncc3)[nH]2)cc1
parasite growth, % of DMSO control [1]: 4.92% | parasite growth remaining, % of DMSO control (lower = more inhibition) [2]: 6.01% | parasite growth, % of control (lower = inhibition) [3]: 6.72% | growth, % of control [4]: 2.95% | cell viability, % of control (lower = more cytotoxic) [5]: 7.29% | viability (% of control) [6]: 36.1% | Potency [7]: inactive | Potency [8]: inactive | Potency [9]: 33.2 µM (active) | Potency [10]: 26.4 µM (active) | Potency [18]: 23.5 µM (active)
